Assay results: PubChem BioAssay (EPA / NIEHS)
Results filed as inconclusive are left out. The source made the active and inactive calls. How the source made its calls, unless noted: active means hit-call score of the fitted dose curve at least 0.9, where 1 is the maximum; inactive means score below 0.9.

Assays:
[1] = CCTE_Shafer_MEA_acute_firing_rate_mean: CCTE's Neural Acute Assay for Mean Firing Rate, Shafer Lab (AID 2284009);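 further: analyzed for loss of signal so actives lower firing rate relative to DMSO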
In short: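 Primary rat cortical neurons on 16-electrode MEA wells were exposed on DIV 13 or 15 to compound (0.03-40 uM). Spike counts per recording time, averaged over electrodes, were compared between 40-min baseline and 40-min post-exposure recordings as percent change.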

[2] = CCTE_Shafer_MEA_acute_burst_number: CCTE's Neural Acute Assay for Single-Electrode Bursts, Shafer Lab (AID 2284013)
In short: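 Primary rat cortical neurons on 16-electrode MEA wells, DIV 13 or 15, exposed to compound (0.03-40 uM; ≥3 wells); 40-min recordings at 37 C before and after treatment. Burst count expressed as percent change from baseline, DMSO as negative control.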

[3] = CCTE_Shafer_MEA_acute_burst_duration_mean: CCTE's Neural Acute Assay for Mean Burst Duration, Shafer Lab (AID 2284014);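 further: hits are decreases in mean burst duration relative to DMSO controls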
In short: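 Mean burst duration was compared between a 40 min baseline and a 40 min recording in the presence of compound (0.03-40 uM, 37 C), giving percent change per well. Cultures were rat cortical neurons at DIV 13 or 15; wells needed ≥10 active electrodes.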

[4] = CCTE_Shafer_MEA_acute_per_burst_spike_number_mean: CCTE's Neural Acute Assay for Average Number of Spikes Per Burst, Shafer Lab (AID 2284015);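 further: hits are decreases in mean spikes per burst versus baseline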
In short: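 Primary rat cortical neurons on 48-well MEA plates, treated on DIV 13 or 15 at 0.03-40 uM. Spontaneous activity recorded 40 min before and 40 min after compound at 37 C; percent change in mean spikes per single-electrode burst per well, fitted in the loss direction versus DMSO.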

[5] = CCTE_Shafer_MEA_acute_interburst_interval_mean: CCTE's Neural Acute Assay for Mean Interburst Interval, Shafer Lab (AID 2284016);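 further: percent change of mean interburst interval versus each well's own pre-dose baseline; curves fitted for decrease in interburst interval relative to DMSO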
In short: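 Primary rat cortical neurons on 16-electrode MEA wells were recorded 40 min at baseline on DIV 13 or 15, then 40 min after compound (0.03-40 uM), at 37 C. Value is percent change in mean interburst interval per well, DMSO as negative control.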

[6] = CCTE_Shafer_MEA_acute_burst_percentage_mean: CCTE's Neural Acute Assay for Percentage of Spikes in a Burst, Shafer Lab (AID 2284017)
In short: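 Primary rat cortical neurons on 16-electrode MEA wells; 40 min baseline recorded at DIV 13 or 15, then 40 min after compound (0.03-40 uM) at 37 C. Well-mean fraction of spikes in single-electrode bursts; percent change from baseline, DMSO as negative control.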

[7] = CCTE_Shafer_MEA_acute_burst_percentage_std: CCTE's Neural Acute Assay for Standard Deviation of Burst Percentage, Shafer Lab (AID 2284018);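 further: fitted in the negative direction so actives lower burst percentage SD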
In short: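 Value is percent change from baseline in the across-electrode SD of spikes-in-bursts percentage, wells with >/= 10 active electrodes. Acute 40-min exposure to 0.03-40 uM on DIV 13 or 15 rat cortical cultures, recorded at 37 C after 40-min baseline.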

[8] = CCTE_Shafer_MEA_acute_per_network_burst_spike_number_mean: CCTE's Neural Acute Assay for Average Number of Spikes in a Network Burst, Shafer Lab (AID 2284019)
In short: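 Percent change from baseline in mean spikes per network burst, spikes detected at 8x rms noise. Each compound at 0.03-40 uM in at least three wells of rat cortical cultures, recorded 40 min before and 40 min during exposure.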

[9] = CCTE_Shafer_MEA_acute_per_network_burst_spike_number_std: CCTE's Neural Acute Assay for Standard Deviation of Number of Spikes in a Network Burst, Shafer Lab (AID 2284020);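 further: fitted for decrease in spike-number SD versus DMSO so actives lower it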
In short: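 Endpoint: percent change from 40 min baseline in standard deviation of spikes per network burst, after 40 min compound exposure (0.03-40 uM, 37 C). Cortical rat neurons on MEA at DIV 13 or 15; spikes detected at 8x rms noise, 300-5000 Hz band-pass.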

[10] = CCTE_Shafer_MEA_acute_per_network_burst_electrodes_number_mean: CCTE's Neural Acute Assay for Mean Number of Electrodes in a Network Burst, Shafer Lab (AID 2284021);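 further: curves fitted for decreases only so hits reduce electrodes per burst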
In short: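 Rat primary cortical neurons on 48-well MEAs, DIV 13 or 15, were treated at 0.03-40 uM. Spikes were detected at 8x rms noise and recorded at 37 C. The mean electrodes per network burst in a 40 min exposure recording was expressed as percent change from a 40 min baseline.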

[11] = CCTE_Shafer_MEA_acute_network_burst_percentage: CCTE's Neural Acute Assay for Percentage of Network Bursts, Shafer Lab (AID 2284022);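 further: curves fitted for loss so actives lower network burst percentage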
In short: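 Rat primary cortical neuron networks on 48-well MEA plates, DIV 13 or 15, treated acutely with compound (0.03-40 uM, at least three wells). Percent of spikes within network bursts compared between 40-min recordings before and during exposure at 37 C, expressed as percent change.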

[12] = CCTE_Shafer_MEA_acute_cross_correlation_area: CCTE's Neural Acute Assay for Area of Cross Correlation, Shafer Lab (AID 2284024);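 further: curves fitted for loss of cross-correlation area so actives lower synchrony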
In short: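 Rat primary cortical neurons on 48-well MEA, DIV 13 or 15; compounds 0.03-40 uM. Baseline and post-exposure 40 min recordings at 37 C; percent change in area under pooled inter-electrode cross-correlation near zero lag, relative to DMSO.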

[13] = CCTE_Shafer_MEA_acute_cross_correlation_HWHM: CCTE's Neural Acute Assay for Cross Correlation at Half Width at Half Maximum, Shafer Lab (AID 2284026);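 further: spontaneous network firing of rat primary cortical neurons on multiwell microelectrode arrays; percent change per well from pre-dose baseline in spike cross-correlogram half width; hits are a decrease in cross-correlogram half width relative to DMSO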
In short: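 Rat primary cortical neurons on 48-well MEA plates; 40-min baseline and 40-min post-exposure recordings at 37 C on DIV 13 or 15, compounds 0.03-40 uM. Spikes detected at 8x rms noise; percent change in cross-correlogram HWHM per well vs baseline.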

[14] = CCTE_Shafer_MEA_acute_synchrony_index: CCTE's Neural Acute Assay for Synchrony, Shafer Lab (AID 2284027);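 further: network synchrony index of spontaneous spiking in primary rat cortical neurons on MEAs; fitted for loss of signal so actives lower synchrony relative to DMSO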
In short: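 Acute exposure of rat primary cortical neurons (DIV 13 or 15) at 0.03-40 uM. Synchrony index, 40 min before vs after, as % change relative to DMSO control.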

[15] = CCTE_Shafer_MEA_dev_firing_rate_mean: CCTE's Neural Network Formation Assay for Mean Firing Rate, Shafer Lab (AID 2284031);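 further: AUC of well mean spike rate recorded on DIV 5 7 9 and 12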
In short: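 Extracellular spike frequency, AUC over DIV 5–12 recordings, in rat cortical neuron MEA cultures dosed from plating; loss direction vs DMSO.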

[16] = CCTE_Shafer_MEA_dev_active_electrodes_number: CCTE's Neural Network Formation Assay for Number of Active Electrodes, Shafer Lab (AID 2284040; active means hit-call score of the fitted dose curve at least 0.9, where 1 is the maximum)
In short: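 Developing rat cortical networks on MEAs, exposed DIV 0–12. Value is the AUC of active-electrode counts (≥5 spikes/min) from days 5, 7, 9, 12, relative to DMSO.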

[17] = CCTE_Shafer_MEA_dev_burst_rate: CCTE's Neural Network Formation Assay for Burst Rate, Shafer Lab (AID 2284042)
In short: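 Rat primary cortical cultures on PEI/laminin MEA; compound from plating, re-dosed at DIV 5, 9 media change. Single-electrode bursts/recording length, well mean of active electrodes; AUC over DIV 5–12 recordings; loss-of-signal vs DMSO.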

[18] = CCTE_Shafer_MEA_dev_burst_duration_mean: CCTE's Neural Network Formation Assay for Mean Burst Duration, Shafer Lab (AID 2284045)
In short: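 Mean single-electrode burst duration (first to last spike), averaged over bursting electrodes per well, then integrated as area-under-curve across recordings at days 5, 7, 9 and 12. Rat cortical cultures on MEAs, compound present from plating, refreshed at feeds.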

[19] = CCTE_Shafer_MEA_dev_interburst_interval_mean: CCTE's Neural Network Formation Assay for Mean Interburst Interval, Shafer Lab (AID 2284046);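 further: well-mean interburst interval of bursting electrodes as AUC over four recording days; curve fitted for decrease in interburst interval relative to DMSO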
In short: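 Rat cortical neurons, 1.5 x 10^5 cells/well, 48-well MEA; compound from day 0 through DIV 12, media and treatment renewed DIV 5/9. Recordings DIV 5, 7, 9, 12; well-mean interburst interval → trapezoidal AUC, loss direction vs DMSO.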

[20] = CCTE_Shafer_MEA_dev_inter_network_spike_interval_mean: CCTE's Neural Network Formation Assay for Mean Inter-network Spike Interval, Shafer Lab (AID 2284047)
In short: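 Primary rat cortical neurons on PEI-coated 48-well MEAs (16 electrodes/well) were exposed from plating day 0 to DIV 12, with dosing renewed at DIV 5 and 9. Recordings at DIV 5, 7, 9, 12 were collapsed by trapezoidal AUC, loss-of-signal fit vs DMSO.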

[21] = CCTE_Shafer_MEA_dev_network_spike_number: CCTE's Neural Network Formation Assay for Number of Network Spikes, Shafer Lab (AID 2284048);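 further: synchronized bursts across electrodes counted on days 5 7 9 12 and integrated as AUC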
In short: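 Number of network spikes (coordinated firing across electrodes) recorded on days 5, 7, 9 and 12 and summarised as area under the curve. Rat cortical cultures on MEA, continuous compound exposure with full medium/treatment exchange at DIV 5 and 9.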

[22] = CCTE_Shafer_MEA_dev_network_spike_peak: CCTE's Neural Network Formation Assay for Mean Number of Electrodes in Network Spike, Shafer Lab (AID 2284049)
In short: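 Rat cortical primary culture, 1.5 x 10^5 cells/well, 48-well MEA (16 electrodes/well). Dosing day 0 through DIV 12, full media/compound exchange DIV 5, 9. AxIS adaptive spike detection; AUC over days 5/7/9/12; loss-of-signal vs DMSO.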

Measured: AC50

C#CCN(C)[C@H](C)Cc1ccccc1
active: [3] 8.86 µM | [5] 15 µM
inactive: all other assays above
